# Results published in paper PMC5540273 (PLoS ONE, 2017).
# Where “and” joins values, the source holds several entries; their conditions need not be identical. Equal values may be shown once. Read-outs that look alike come from different tables or passages of the source.
# Columns and labels:
# [1] = test system: EPHA4; conditions: n = 1
# [2] = test system: EPHA5; conditions: concentration: 1 μM, replicates: in singlicate; n = 1
# [3] = test system: EPHA6; conditions: n = 1
# [4] = test system: EPHA7; conditions: n = 1
# [5] = test system: EPHA8; conditions: n = 1
# [6] = test system: EPHB1; conditions: n = 1
# [7] = test system: EPHB2; conditions: concentration: 1 μM, replicates: in singlicate; n = 1
# [8] = test system: EPHB3; conditions: n = 1
# [9] = test system: EPHB4; conditions: n = 1
# [10] = test system: EPHB6; conditions: n = 1
# [11] = concentration: 1 μM, replicates: in singlicate
# [12] = concentration: 1 μM,replicates: in singlicate, 1 µM
# 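Further: KINOMEscan kinase panel screen.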
Compound,"%Inh [1, 11] [%]",%Inh [2] [%],"%Inh [3, 11] [%]","%Inh [4, 11] [%]","%Inh [5, 11] [%]","%Inh [6, 11] [%]",%Inh [7] [%],"%Inh [8, 11] [%]","%Inh [9, 11] [%]","%Inh [10, 11] [%]","%Inh [1, 12]","%Inh [3, 12]","%Inh [4, 12]","%Inh [5, 12]","%Inh [6, 12]","%Inh [8, 12]","%Inh [9, 12]","%Inh [10, 12]"
Cc1ccc(NC(=O)Nc2cccc(Cl)c2)cc1-c1ccc(C(=O)Nc2ccncc2)cc1 [GSK1398468],18,0,11,3,38,26,15,4,19,0,–,–,–,–,–,–,–,–
CSc1nn2c(=O)cc(N3CCOCC3)nc2n1Cc1cccc(C(F)(F)F)c1C [GSK2363608],–,0,–,–,–,–,0,–,–,–,2% and 23%,0% and 12%,8% and 6%,0% and 18%,0% and 9%,3% and 28%,13% and 17%,29% and 12%
Nc1nc(-c2nccs2)c(-c2ccnc3ccccc23)s1 [GW693542],11,0,8,10,17,13,0,10,1,5,–,–,–,–,–,–,–,–
COc1ccc(C2=C(Nc3cccc(C(=O)O)c3)C(=O)NC2=O)cc1 [SB-390765],21,7,16,0,10,5,9,20,9,19,–,–,–,–,–,–,–,–
Cc1csc(-c2nc(Nc3ccncc3)c3ccccc3n2)n1 [GW869640],8,13,6,6,5,7,0,9,0,28,–,–,–,–,–,–,–,–
COc1cccc(NC(=O)NC2CCN(c3ccnc(Nc4ccc(F)cc4)n3)C2)c1 (stereo not drawn) [GSK1379721],0,0,0,0,3,17,0,0,0,33,–,–,–,–,–,–,–,–
Cc1cc(NCC(c2ccccc2)c2ccccc2)nc(NCc2ccc(C(F)(F)F)cc2)n1 [GW497681],0,0,0,7,6,0,0,0,7,8,–,–,–,–,–,–,–,–
Cc1cccc(-c2nc(Nc3cccc(C(N)=O)c3)c3ccccc3n2)n1 [GW876019],10,0,0,3,7,9,8,15,50,0,–,–,–,–,–,–,–,–
Cc1ccc(NC(=O)Nc2cc(C(C)(C)C)nn2-c2ccccc2)cc1 [GSK1014915],24,0,28,9,25,14,0,20,12,19,–,–,–,–,–,–,–,–
Cl.Oc1ccc(-c2nc(-c3ccccc3)[nH]c2-c2ccncc2)cc1 [SB-428218],30,0,35,0,4,0,4,25,45,25,–,–,–,–,–,–,–,–
O=C(Nc1n[nH]c2nc(-c3nccs3)c(Br)cc12)C1CC1 [SB-742251],24,1,32,18,35,0,15,29,17,59,–,–,–,–,–,–,–,–
CC(=O)Nc1nc2cnc(Nc3cc(NC(=O)c4cccc(CCC#N)c4)ccc3C)nc2s1,16,6,27,10,16,6,24,14,19,45,–,–,–,–,–,–,–,–
Cc1ccc(C(=O)Nc2ccc(Nc3ccnc4cc(-c5ccccn5)ccc34)cc2O)cc1.Cl [GW440146],0,0,0,4,10,5,14,0,0,48,–,–,–,–,–,–,–,–
CS(=O)(=O)c1ccc(-c2nc3n(c2-c2ccncc2)CCC3)cc1 [SKF-105942],20,0,8,10,13,8,9,14,32,0,–,–,–,–,–,–,–,–
Cn1ccc2ncnc(Oc3ccc(NC(=O)Nc4ccccc4)cc3)c21,0,0,18,0,0,0,1,22,6,35,–,–,–,–,–,–,–,–
CS(=O)(=O)c1ccc(-c2c(-c3ncn[nH]3)sc(N3CCOCC3)c2C#N)cc1,27,27,32,0,0,6,0,36,42,17,–,–,–,–,–,–,–,–
CC(C)(C)c1ccc(C(=O)Nc2cn3cc(Cl)ccc3n2)cc1,0,0,0,0,0,0,0,0,0,8,–,–,–,–,–,–,–,–
CN(C)CCN(C)C(=O)c1cc(-c2ccncc2)c(-c2ccc(Cl)c(O)c2)o1.Cl.Cl [SB-710397],6,0,8,13,16,8,12,11,5,5,–,–,–,–,–,–,–,–
